Compounds with a hit are over-represented: about 6.3% of the library has one in this group of screens.
Spn DPM-DC inh = S. pneumoniae DPM-DC inhibition. 65,000 compounds, 0.49% hits. purified DPM-DC, PK/LDH coupled NADH fluorescence. AID 556. calls only at 10 µM;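 active = the 320 compounds with the highest percent inhibition in the single-dose primary screen, excluding strongly autofluorescent ones, cut at about 32% in these data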;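 note: kinetic rate of NADH fluorescence loss reporting ADP formed by the decarboxylase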
A340 absorber = compound absorbs light at 340 nm; compound absorbance at 340 nm, fold over control; fold change at 10 µM; 65,000 tested, under 10 active;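 active = at 10 µM dose, initial 340 nm absorbance at least 2 fold that of control wells; inactive = change under 2 fold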;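 note: initial absorbance extrapolated from kinetic A340 decline of NADH oxidation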
NADH coupling = blocks coupling enzymes of NAD/NADH assays. 65,000 compounds, 0.02% hits. coupled PK/LDH NADH assays, four targets. IC50, µM (doses to about 10 µM), for the others: at the top dose inhibition;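 active = single-dose screening hits from any of four coupled enzyme assays that gave an IC50 when retested across doses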;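 note: the DPM-DC format reads NADH fluorescence rather than 340 nm absorbance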
MK inhibit = inhibitors of Streptococcus pneumoniae mevalonate kinase | purified MK, PK/LDH-coupled NADH absorbance 340 nm | inhibition, % at 10 µM | 65,000 compounds, 0.48% hits;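 active = ranked among the strongest by inhibition in the single 10 µM screen, a fixed top-ranked set picked for dose follow-up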
Spn PMK inh = S. pneumoniae PMK inhibition | purified PMK, PK/LDH-coupled NADH absorbance 340 nm | inhibition, % at 10 µM | 65,000 compounds, 0.49% hits;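 active = top-ranked compounds by inhibition in the single 10 µM screen, taking a fixed number of the strongest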;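 note: 0% = full reaction with DMSO carrier and 100% = background rate without enzyme reaction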
Autofluor 339 = intrinsic fluorescence of library compounds, ex339/em460 – biochemical, MLSMR library, data from DPM-DC assay, artefact control, profiling panel; compound autofluorescence, ex339/em460 nm, NADH buffer; stronger effect = higher value; 1 = no-compound wells, NADH background; fluorescence fold increase at 10 µM; 65,000 compounds, 5.5% hits;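 active = at 10 µM, mean starting fluorescence two-fold or more over control wells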;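 note: signal is the first read of a kinetic run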
An asterisk follows results filed as active; i = inactive; . = no result given; + = active, no number; [ ] = remark or other dose.

SMILES	Spn DPM-DC inh	A340 absorber	NADH coupling	MK inhibit	Spn PMK inh	Autofluor 339
O=C(NCc1ccccn1)C1CCC(=O)N1C1CCCC1 (configuration not stated)	i	1.03	2.0%	1.0	5.0	1.03
COCc1cc(=O)[nH]c(Nc2nc(C)c3ccc(C)cc3n2)n1	i	1.02	10.0%	0.0	28.0*	1.02
CC(C)(O)c1cn(-c2nonc2N)nn1	i	1.01	7.0%	4.0	16.0	1.02
Cc1ccc(-c2nc(C#N)c(NCc3ccco3)o2)cc1	.	1.03	10.0%	2.0	18.0	3.7*
O=C(Nc1ccc2c(c1)OCCO2)C1CCCN(S(=O)(=O)c2cccnc2)C1 (configuration not stated)	i	1.03	3.0%	6.0	2.0	1.08
CCOc1ccc(Nc2nc(Cc3nnc(SCC(=O)NCc4ccco4)n3CC)cs2)cc1	i	0.99	3.0%	0.0	9.0	1.09
Cc1cc(N2CCC(C)CC2)n2nc(C)c(-c3ccccc3)c2n1	i	1.04	5.0%	2.0	11.0	2.39*
O=c1[nH]c2ccccc2nc1Cc1ccccc1	i	1.04	12.0%	13.0	1.0	1.6
CCOc1cc2[nH]c(=O)n(CCCN3CCCC3=O)c(=O)c2cc1OCC	i	1.02	8.0%	3.0	10.0	2.28*
COc1ccc(-c2nc(C#N)c(N3CCN(c4cccc(Cl)c4)CC3)o2)cc1OC	i	1	11.0%	16.0	18.0	2.07*
CN(CCC(=O)Nc1ccc2c(c1)OCO2)Cc1ccccc1	i	0.98	19.0%	45.0*	13.0	1.16
COc1ccc2c(c1)c(=O)oc1cc(OCC(=O)N3CCCC(C)C3)ccc12 (configuration not stated)	.	1.04	5.0%	3.0	7.0	3.91*
CCOC(=O)c1cc(NC(=O)c2c(C)noc2C)cc(C(=O)OCC)c1	i	1.01	7.0%	9.0	12.0	1.01
COc1ccc(C(=O)N2CCN(S(=O)(=O)c3cc(Cl)ccc3OC)CC2)cc1	i	0.99	11.0%	6.0	15.0	1.04
O=C(CSc1nc2c(c(=O)n1-c1ccc(Cl)cc1)SCC2)Nc1ccc2c(c1)OCCO2	i	1.07	9.0%	9.0	10.0	1.09
COC(=O)CSc1ncc(C#N)c(N)n1	i	1.05	2.0%	6.0	0.0	1.23
CCN(CC)CCCN1C(=O)C(O)=C(C(=O)c2ccc(C)o2)C1c1ccc(C)o1 (configuration not stated)	i	1.04	1.0%	4.0	0.0	1.1
CCOCCCn1c(C)nc2c(c1=O)c1nc3ccccc3nc1n2CCC1=CCCCC1	i	1.07	11.0%	6.0	10.0	2.98*
O=C(CN1C(=O)c2cccc3cccc1c23)N1CCN(Cc2ccc3c(c2)OCO3)CC1	i	1.06	7.0%	8.0	3.0	2.01*
Cc1c(C#N)sc2nc(-c3ccccc3)nc(N3CCCC3)c12	.	1.06	2.0%	3.0	0.0	2.45*
Cc1ccc2cc(CCNC(=O)CC(C)(C)C)c(=O)[nH]c2c1C	.	1.09	8.0%	10.0	5.0	2.01*
Cn1nnnc1Sc1ncnc2scc(-c3ccccc3)c12	i	0.98	7.0%	7.0	14.0	1.08
CCCCN=CC1=C(O)C(C(=O)OC)C(C)(C)CC1=O (configuration not stated)	i	1.06	1.0%	0.0	4.0	1.03
Cc1cccc(Nc2n[nH]c(=S)s2)c1C	+	1.06	29.0%	54.0*	0.0	1.05
Cc1cc(-c2ccccc2)c(C#N)c(N)n1	.	1.02	4.0%	10.0	8.0	2.41*
SMILES	Spn DPM-DC inh	A340 absorber	NADH coupling	MK inhibit	Spn PMK inh	Autofluor 339
CCN(CCO)C(=O)C12CCC(C)(C(=O)C1)C2(C)C (configuration not stated)	i	1.03	3.0%	6.0	3.0	1.11
COc1cc(C(=O)OCC(=O)c2cc(C)n(C)c2C)cc(NC(=O)c2ccco2)c1OC	i	1.05	11.0%	0.0	10.0	2.94*
CCN(CC)CCOC(=O)c1c(C)n(C)c2ccc(OC)cc12	i	1.02	2.0%	0.0	5.0	1.12
Cc1oc2c(CN3CCOCC3)c(O)ccc2c(=O)c1-c1ccccc1	.	1.09	7.0%	4.0	9.0	3.87*
CCOC(=O)c1c(CC(C)C)csc1NC=O	+	1.04	14.0%	0.0	0.0	0.56
COCCNC(=O)C1CCCN(c2nn3c(=O)cc(C)nc3s2)C1 (configuration not stated)	i	1	11.0%	0.0	33.0*	1.03
COc1cc(C)nc(N2CCC(C(=O)NC3CCCCC3)CC2)n1	i	1.02	3.0%	0.0	8.0	1.05
OC(COc1ccc2c(c1)CCC2)Cn1cnc2ccccc21 (configuration not stated)	i	1.01	1.0%	4.0	0.0	1.1
Cc1cc(C)c(C#N)c(SCC(=O)CC(=O)OC(C)C)n1	i	1.01	13.0%	6.0	7.0	2.98*
COC(=O)C1=C(C)OC(N)=C(C#N)C1c1ccccc1F (configuration not stated)	i	1.02	9.0%	13.0	14.0	1.1
CSc1nc2nc(C)cc(-c3ccccc3)n2n1	i	1.04	7.0%	10.0	1.0	1.73
CCCCNC(=O)c1cc2c(-c3ccc(Cl)cc3)nn(C)c2s1	i	1.06	1.0%	3.0	0.0	1.46
CN1C(=O)c2cccc(NC(=O)CCc3ccccc3)c2C1=O	i	1.05	5.0%	2.0	0.0	1.48
O=C(CCCn1c(=O)c2sccc2n(Cc2cc(=O)n3ccccc3n2)c1=O)NCc1ccco1	i	1.03	3.0%	2.0	1.0	1.62
CCOC(=O)c1c(C2COc3ccccc3O2)csc1NC(=O)c1ccco1 (configuration not stated)	i	1.12	11.0%	28.0	4.0	3.17*
CCN(CC)S(=O)(=O)c1ccc(NC2c3ccccc3C(=O)N2Cc2ccc3c(c2)OCO3)cc1 (configuration not stated)	i	1.03	2.0%	6.0	0.0	1.07
Cc1cccc(C)c1OCC(O)CNS(=O)(=O)c1ccccc1C(=O)N1CCCCC1 (configuration not stated)	i	0.99	1.0%	3.0	0.0	1.04
Cn1nnnc1Sc1ncnc2scc(-c3ccc(F)cc3)c12	i	0.96	11.0%	5.0	29.0*	1.12
Cc1c(-c2ccc(F)cc2)nc(N)c(C#N)c1-c1ccco1	i	1.08	5.0%	10.0	6.0	2.43*
Oc1ccc(-c2nc3ncccn3c2Nc2ccc3c(c2)OCCO3)cc1	i	1.08	9.0%	15.0	12.0	1.07
Cc1ccc2nc3c(cc(C(=O)NCc4ccccc4)c(=N)n3CCCn3ccnc3)c(=O)n2c1	.	1.06	3.0%	0.0	6.0	3.83*
c1ccc(CCNc2nc3ccccc3n3nnnc23)cc1	i	1.05	7.0%	0.0	13.0	2.58*
CC(C)CNC(=O)COc1ccc2c3c(c(=O)oc2c1)CCC3	+	1.06	19.0%	3.0	15.0	2.04*
COc1ccc2nc3c(cc2c1)c(NC(=O)c1cccs1)nn3CC(C)C	.	1	11.0%	9.0	12.0	3.67*
N#Cc1nc(-c2ccccc2Cl)oc1N1CCCCC1	i	1.04	3.0%	3.0	6.0	1.97

Screens from PubChem BioAssay.
